HP1b chromo inh – HTS for Inhibitors of HP1-beta Chromodomain Interactions with Methylated Histone Tails; Chromobox protein homolog 1 (Homo sapiens), P83916; AlphaScreen HP1-beta / biotin-H3K9me3 peptide binding; Potency, µM (doses to about 114 µM), hits mostly inhibitors; 390,000 compounds, 0.56% hits; AID 540317, 2011; also: nearly all actives have a fitted effect of over 70% in size
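AlphaScreen: HP1-beta (50 nM) preformed 30 min with biotin-H3(1-18)K9me3 peptide (50 nM) in PBS pH 7.4, 0.01% Tween-20. Compound added for 30 min at RT, then streptavidin donor/nickel chelate acceptor beads (10 ug/mL) for 30 min.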
JMJD2A Tudor – qHTS Assay for Inhibitors of JMJD2A-Tudor Domain; Lysine-specific demethylase 4A (Homo sapiens), O75164; AlphaScreen JMJD2A-Tudor / H3K4me3 peptide binding; Potency, µM (highest dose often 114 µM), hits mostly inhibitors; 390,000 compounds, 4.4% hits; AID 504339, 2011; also: nearly all actives have a fitted effect of over 50% in size
G9a inh – qHTS Assay for Inhibitors of Histone Lysine Methyltransferase G9a. Histone-lysine N-methyltransferase EHMT2 (Homo sapiens), Q96KQ7. G9a H3K9 monomethylation, AlphaScreen, 2 h. Potency, µM (top dose mostly 102 µM), most hits filed as inhibitors. 350,000 compounds, 8.8% hits. AID 504332, 2011; also: nearly all actives have a fitted effect of over 75% in size
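G9a (20 nM) was preincubated 15 min with compound, then reacted 2 h at room temperature with 500 nM biotin-H3K9 peptide and 20 µM SAM. Monomethyl-H3K9 detected by AlphaScreen using anti-H3K9me1 antibody.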
BAZ2B block – qHTS Assay for Inhibitors of BAZ2B | Bromodomain adjacent to zinc finger domain protein 2B (Homo sapiens), Q9UIF8 | Potency, µM (series often up to 114 µM), most hits filed as inhibitors | 360,000 compounds, 4.4% hits | AlphaScreen BAZ2B-H3K14Ac peptide displacement | AID 504333, 2011; also: nearly all actives have a fitted effect of over 60% in size
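BAZ2B 50 nM plus b-H3(5-23)K14Ac 50 nM, PBS pH 7.4/0.01% Tween-20, 30 min RT; compound added (max 110 uM), 30 min RT; streptavidin donor/Ni-chelate acceptor beads 10 ug/mL final, 20 min dark; AlphaScreen read.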
Sfp PPTase inh – qHTS Assay for Inhibitors of Bacillus subtilis Sfp phosphopantetheinyl transferase (PPTase) | 4'-phosphopantetheinyl transferase ffp (Bacillus subtilis), Q9F4F7 | Biochemical Sfp PPTase activity, qHTS | Potency, µM, actives largely listed as inhibitors | 310,000 compounds, 3.5% hits | AID 1490, 2009;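 also: the enzyme is Sfp with the accession as filed and its product quenches rhodamine fluorescence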
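Buffer: 50 mM Hepes-Na pH 7.6, 10 mM MgCl2, 0.01% Nonidet P-40, 0.01% BSA. Enzyme 15 nM, pre-exposed to compound 15 min; substrates then added and fluorescence change tracked over 30 min.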
PLK1 PBD block – qHTS for Inhibitors of PLK1-PDB (polo-like kinase 1 - polo-box domain): Primary Screen | 360,000 compounds, 2.8% hits | Potency, µM, hits mostly inhibitors | Plk1 PBD binding of FITC phosphopeptide, fluorescence polarization | Serine/threonine-protein kinase PLK1 (Homo sapiens), P53350; also: series mostly up to about 57 µM; nearly all actives have a fitted effect of over 65% in size
Large screens that a line does not name were inactive. Compounds with a hit are over-represented: about 12% of the library has one in this group of screens. Calls follow the shape of the dose curve; as a rule, active = well fitted curve in the direction sought with a large enough effect; inconclusive = small, poorly fitted or top-dose-only effect, or another doubt; inactive = no such curve, though single readings can be large; an effect the other way counts as inactive or inconclusive.

O=C(Nc1ccccc1N1CCCC1)c1ccc(Br)o1	JMJD2A Tudor inconclusive, G9a inh 4.47µM, BAZ2B block inconclusive
Fc1cccc(CSc2ccc(-c3ccc4c(c3)OCO4)nn2)c1	none
N#C/C(=N\Nc1cccc(C(F)(F)F)c1)C(=O)c1ccsc1	JMJD2A Tudor 50µM, G9a inh 40µM, BAZ2B block 40µM, PLK1 PBD block inconclusive
CN(C)S(=O)(=O)c1cccc(NC(=O)c2ccc(N3CCOCC3)c([N+](=O)[O-])c2)c1	G9a inh 50.1µM, BAZ2B block inconclusive, Sfp PPTase inh inconclusive
CON	none (no result: HP1b chromo inh, JMJD2A Tudor, G9a inh, BAZ2B block, PLK1 PBD block)
O=C(COc1ccc(Cl)cc1Cl)NCCSc1ccc(Cl)cc1	JMJD2A Tudor inconclusive, PLK1 PBD block 3µM
CC1(C)C2CCC1(C)C(OC(=O)C[n+]1ccccc1)C2 (centres undefined)	PLK1 PBD block 19µM
CC(=O)c1ccc(OCC(O)CN2CCN(CC(O)COc3ccc(C(C)=O)cc3)CC2)cc1 (centres undefined)	none
Cc1cccc(NC(=O)c2cc3n(n2)C(C(F)(F)F)CC(c2ccc4c(c2)OCO4)N3)c1 (centres undefined)	none
Cc1ccc2nc(N3CC(C)OC(C)C3)nc(-c3ccccc3)c2c1 (centres undefined)	none
O=C(CCNC(=O)N1CC(=O)Nc2ccccc21)NCCc1ccc(Cl)cc1	none (no result: HP1b chromo inh, JMJD2A Tudor, G9a inh, BAZ2B block, Sfp PPTase inh)
O=S(=O)(Nc1ccc(C(O)(C(F)(F)F)C(F)(F)F)cc1)c1cccc2cccnc12	none (no result: HP1b chromo inh, JMJD2A Tudor, G9a inh, BAZ2B block, Sfp PPTase inh)
COc1cc(/C=N/NC(=O)/C(=C\c2ccc([N+](=O)[O-])cc2)NC(=O)c2ccccc2)cc(OC)c1O	JMJD2A Tudor inconclusive, G9a inh 44.7µM
CCN1CCn2c3c(c4cc(Cl)ccc42)CCCC31 (centres undefined)	G9a inh inconclusive, BAZ2B block 35µM, Sfp PPTase inh inconclusive
COc1ccc(CCNC(=O)c2cc3c(=O)n4cccc(C)c4nc3s2)cc1OC	G9a inh 28.2µM
Cc1ccc(C)c(Cn2c(=O)n(CCCC(=O)NCc3ccco3)c(=O)c3sccc32)c1	HP1b chromo inh inconclusive, JMJD2A Tudor inconclusive, PLK1 PBD block 29.9µM
COC(=O)c1cc(NS(=O)(=O)c2ccc(N3CCCCCC3)c([N+](=O)[O-])c2)cc(C(=O)OC)c1	JMJD2A Tudor inconclusive, G9a inh 45µM, BAZ2B block inconclusive
COc1cccc([C@H]2Oc3ccc(OC)cc3/C(=N\O[C@@H](C)c3cn([C@H](CO)Cc4ccccc4)nn3)[C@@H]2O)c1	none (no result: HP1b chromo inh, JMJD2A Tudor, G9a inh, BAZ2B block, PLK1 PBD block)
Cc1ccccc1OCC(O)CNCCOc1ccc(C(N)=O)cc1 (centres undefined)	none (no result: HP1b chromo inh, JMJD2A Tudor, BAZ2B block, PLK1 PBD block)
COc1ccc(-c2cc3nc(CCl)[nH]c(=O)c3s2)cc1	JMJD2A Tudor inconclusive, G9a inh 50µM
CSc1ccc(CN2CCC(Cc3ccccc3)CC2)cc1	JMJD2A Tudor 35µM, G9a inh 7.1µM, BAZ2B block 71µM
CN(C)c1cc(-c2ccc(Cl)cc2Cl)oc(=O)c1Cl	BAZ2B block 89µM, Sfp PPTase inh inconclusive (no result: G9a inh)
O=C(NNC(=O)c1ccccc1F)c1cccc(S(=O)(=O)N2CCc3ccccc32)c1	none (no result: G9a inh, BAZ2B block, Sfp PPTase inh)
CCOc1cc(C(=O)OCC(=O)NCc2ccco2)cc(OCC)c1OCC	HP1b chromo inh inconclusive, JMJD2A Tudor 56.2µM, G9a inh 50.1µM, BAZ2B block 28.2µM
O=S(=O)(c1cccc2ccccc12)N1CCN(c2ccc(Cl)c(Cl)c2)CC1	none (no result: Sfp PPTase inh, PLK1 PBD block)
FC(F)(F)c1cccc(NCc2n[nH]c(=S)n2C2CCCCC2)c1	JMJD2A Tudor inconclusive, G9a inh 28.2µM, BAZ2B block inconclusive
C[C@@]12CC[C@@H]3c4ccc(O)cc4C[C@H](CCCCCCCCCS(=O)CCCC(F)(F)C(F)(F)F)[C@H]3[C@@H]1CC[C@@H]2O (some centres undefined)	none (no result: HP1b chromo inh, JMJD2A Tudor, G9a inh, BAZ2B block, PLK1 PBD block)
COc1ccc(CCNC(=O)c2nc3ncccn3n2)cc1OC	PLK1 PBD block 23.8µM
CCN(c1ccccc1)S(=O)(=O)c1cc(C(=O)OC(C)C(=O)Nc2ccc3c(c2)OCCO3)ccc1C (centres undefined)	JMJD2A Tudor inconclusive, G9a inh 40µM, BAZ2B block inconclusive
O=C(CCNC(=O)c1ccccc1)Nc1ccc(S(=O)(=O)Nc2ncccn2)cc1	none (no result: G9a inh, BAZ2B block, Sfp PPTase inh)
COc1ccccc1N1CCN(/N=C/C=C\c2ccccc2[N+](=O)[O-])CC1	HP1b chromo inh 14µM, JMJD2A Tudor 22µM, G9a inh 8.9µM, BAZ2B block 13µM
Cc1cc(NCCCn2ccnc2)n2nc(C)c(-c3ccc(Cl)cc3)c2n1	JMJD2A Tudor inconclusive, G9a inh inconclusive, BAZ2B block 32µM
CN1C(=O)/C(=C\c2cc(N=Nc3ccccc3)ccc2O)SC1=S	JMJD2A Tudor 40µM, G9a inh 8.9µM, BAZ2B block 3.5µM, PLK1 PBD block inconclusive
CCC(Sc1nc2ncccc2o1)C(=O)Nc1cccc(C)c1 (centres undefined)	none (no result: Sfp PPTase inh, PLK1 PBD block)
O=C(NCc1ccco1)c1ccc(N2CCOCC2)c([N+](=O)[O-])c1	G9a inh inconclusive
O=C(NC(=S)Nc1nc(-c2ccc(Cl)cc2)cs1)c1cccs1	JMJD2A Tudor inconclusive, PLK1 PBD block 10.6µM
CCOc1ccc(N=Nc2ccc(O)c3ncccc23)cc1	JMJD2A Tudor inconclusive, G9a inh 40µM, BAZ2B block inconclusive
O=c1ccsn1Cc1ccccc1	HP1b chromo inh inconclusive, JMJD2A Tudor 40µM, G9a inh inconclusive, BAZ2B block 56µM, Sfp PPTase inh 0.63µM, PLK1 PBD block 3µM
COc1cc(/C=N/n2c(C3CCCCC3)n[nH]c2=S)ccc1O	HP1b chromo inh inconclusive, JMJD2A Tudor 11µM, G9a inh 3.5µM, Sfp PPTase inh inconclusive, PLK1 PBD block inconclusive
CC(=O)c1cccc(NC(=O)c2nc(-c3ccc(C)cc3)n3c2CCCCC3)c1	none (no result: Sfp PPTase inh, PLK1 PBD block)
